± gives the standard deviation of the averaged measurements. The full ranking holds about 25,000 sequences; the median of “ln(normalized median fluorescence intensity)” is about 10, and the highest 2% start at about 12. The entries come from a sample that favours the highest values as a whole.
Tested on: PfAP2-G AP2 domain (GST-tagged)
Assay: gcPBM binding intensity (ln(normalized median fluorescence intensity)); higher = stronger DNA binding
In short: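 Each value is the highest Masliner-normalised natural-log median intensity across replicate spots of either orientation of a probe. The probes were primer-extended double-stranded 36-bp intergenic genomic sequences on an Agilent 4 × 180k array, alongside negative controls, exposed for 1 h to GST-tagged P. falciparum DNA-binding domains expressed in E. coli. Bound protein was picked up with Alexa488 anti-GST antibody and scanned at 488 nm.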

Sequence	gcPBM binding intensity (ln)
TCTTTTTACACCTCTTACATAAAACAAAATAAGGGG [XGTACX_negctrl_site12]	10.7 ± 0.38
CAAAGGAAATGGTGTACACAATTTTTCCTTTTTCGT [CACACA_site4800]	11.8 ± 1.2
CACACCCACAAAAACACACACAAAGGTGTTCTTATA [CACACA_site1293]	10 ± 0.13
ATATATATATATATATGTACATATTTGATTTTTCTT [XGTACX_site8171]	11.1 ± 0.79
AAAAATTCATTTTTATGTACGTACAAATTCTTCGTT [XGTACX_site2471]	11.8 ± 0.87
TTTATGGAATAATCACGTACACACAAGAAAAAAAAA [XGTACX_site985]	11.4 ± 0.91
CTATCATATTTATGCACACAAAAATAATTAATTCGT [CACACA_site2614]	10.2 ± 0.23
AGATAAGATATATACACACACATAAATACGTACAAA [CACACA_site6639]	11.6 ± 0.78
ATATTAAATATAATTTGTACGCATTTTTTTTTTTTT [XGTACX_site1910]	11.5 ± 0.82
TTATTATAAAAATGTAGTACAATACTTTTTTTTTTT [XGTACX_site732]	11.7 ± 0.84
ACGTATGTATATTACACACATACATATTATTCACTA [CACACA_site204]	10.1 ± 0.16
ATTATATATACATATACACACATACGTACATACATA [CACACA_site9194]	11.5 ± 0.93
TTAAAGCTTGCATATACACACATACATAAATTCATA [CACACA_site7208]	10 ± 0.18
AATAAACATAGATGTACACACATATACAGATATATA [CACACA_site5570]	11.5 ± 1
TTAATCTTTCCTACATGTACACACAGAAAAAAAAAA [XGTACX_site5213]	11.5 ± 1
TTAAGTATTTTACGTACACACTTATAAATGTACAGG [CACACA_site6012]	11.7 ± 0.93
GTTTTTTATAATTGTAGTACAAGAAGATATTTTTAT [XGTACX_site5443]	11.5 ± 0.86
TATAATAATACGTATTGTACTATTAGGTTAATTCGT [XGTACX_site264]	11.1 ± 0.66
TGTATGTATGTATTATTTGTTATTTTAATTTTTTTG [TGCATGCA_negctrl_site256]	10.36 ± 0.085
TATGATATAATTATGTGTACACAATTTTTTTTTTTT [XGTACX_site1084]	11.6 ± 0.8
ATAAAAATAAACATACGTACTTACACGAATATACAT [XGTACX_site5989]	11.1 ± 0.65
ATAATATATTTTTGTAGTACACTTCTGGTAATATCG [XGTACX_site2402]	11.7 ± 1
AAAAGAAATATTTATACACACACACTAACATATATA [CACACA_site8580]	10.09 ± 0.035
TTAATTTTATTTTTTTGTACACATAAATATTATAAA [XGTACX_site4680]	11.4 ± 0.91
ATAATAAATAAATAATGTACATATGAAAGAATAAAT [XGTACX_site8355]	11.1 ± 0.49

Sequence	gcPBM binding intensity (ln)
CCTAAAAAAAAGAAATGATATACATATGTATATATA [GTGCAC_negctrl_site100]	9.685 ± 0.064
ATTTTTTTTTAATGCAAAAGGTGATGATCGGTCATA [CACACA_negctrl_site959]	10.2 ± 0.35
TTTTTTTAATAAAAGTGTACCAAATTATATACACAT [XGTACX_site6811]	11.1 ± 0.64
AAAAAAAAATTAAAAACACACATATATATATATATA [CACACA_site1580]	9.9 ± 0.67
TTTCGATTATGTTTTTGTACGCAATATATTAATTCT [XGTACX_site3634]	11.5 ± 1
AAAAAAAAAGGTACTACACACTATTCTCAATAGAAA [CACACA_site6193]	11.1 ± 0.86
AACAAATACGGACACACACACACACTAGAAAAAAAA [CACACA_site4442]	11.4 ± 0.86
ATACATATATAATTATGTACGTATATTTTATATAAC [XGTACX_site4292]	11.6 ± 0.91
TATATATACATATACACACACACACCCATATATATA [CACACA_site2246]	10.1 ± 0.2
TATATATATACATACGTACACACAAATATTAAAATA [CACACA_site1950]	11.8 ± 1.2
ATATAATGAAGTGAATGTACATATAAAATGTAAAAA [XGTACX_site8052]	11.1 ± 0.43
TTTAAAGTAATAAAGTGTACAAAAATAAATTCAGCT [XGTACX_site8651]	11.2 ± 0.67
AACATACAGAAACACACACACACACCCACACCCACA [CACACA_site493]	10.4 ± 0.31
ATATATATATATATATGTACATATGTTAATCTGCAT [XGTACX_site1068]	11.2 ± 0.7
GTATATTAATAAACATGTACACAATTTATTTATATT [XGTACX_site1012]	11.5 ± 0.98
CGCCCACAGATATATACACACATATATAAATAAATA [CACACA_site6877]	10.1 ± 0.3
ATATATATGTGTAAAAGTACATATATTTTGAAATAT [XGTACX_site4024]	11.2 ± 0.79
CAATTTATAAAGAAAACACACATATACATAAATACA [CACACA_site4829]	10.2 ± 0.16
TTTTGTTGTTGTTGTTGTACATAAATAATAAAATAT [XGTACX_site8681]	11.3 ± 0.95
ATATATTTATTTTGTGCACACAACGCAAACCTTTTA [CACACA_site3508]	10.5 ± 0.27
ATATATATGGATGGACGTACGTATGTATGTAATTTC [XGTACX_site4135]	11.3 ± 0.64
AAAAAAAAAAAAAAAGTACACACTTTTGCGTACATG [CACACA_site3097]	12.3 ± 1.4
CATTTTATTTTAATATGTACTTAAAGAAAAAAAATT [XGTACX_site7670]	11.2 ± 0.82
CGATACTTTAGGTGTACACAAATATACATGAATGAG [CACACA_site5189]	11.6 ± 0.84
AAATATATATATATATATATATATATATATATATAT [CACACA_negctrl_site677]	10 ± 1

Sequence	gcPBM binding intensity (ln)
TGGTGATATACGAAATGTACGCAAATCACAAAATAA [XGTACX_site8836]	11.5 ± 0.98
ATAACTTTTGCGCGTACACACATTTATCCTCTTTAT [CACACA_site209]	11.7 ± 0.96
TTAAGAAAAAAAAAAAGTACACACATATAATATATA [XGTACX_site6268]	11.6 ± 1
TAATATATTAATTTTTGTACTTAATTATATGTTTTT [XGTACX_site5654]	10.9 ± 0.63
ACTTGTAAGAAACACACACACACACCCATATATATA [CACACA_site796]	10.2 ± 0.14
TATAATATTCCTTTTTAACACACATATGAACAAATA [CACACA_site7932]	10.1 ± 0.18
ATTAAATATATTTTGCGTACACAAAAAAATACGTTC [XGTACX_site3862]	11.6 ± 0.97
AAAAAAAAAAAAAGTACACACTTTTGCGTACATGTA [CACACA_site7449]	12 ± 0.98
TTGTTTAAGTCACGAACACACATATATCATCAATTT [CACACA_site986]	10.11 ± 0.071
ACATTTTTGGTTTTAGTGCAATATGAATTATTTTAT	10.12 ± 0.078
AATAAATTAATAAGGTGTACATAAATAATTTATATA [XGTACX_site8278]	11.5 ± 0.94
AATAATTCTTAAAGGTGTACAATATGTATATAAGAA [XGTACX_site595]	11.7 ± 0.6
TTAAAAATTATGGATACACACATATATATATATATT [CACACA_site2383]	10.2 ± 0.2
AAATTATATATAAAATGTACATATGTAGGTAATTTT [XGTACX_site5047]	10.9 ± 0.49
TCTTTTGCCCAAAAAGGTACACACCACAATTTAAAT [XGTACX_site1482]	11.4 ± 0.88
AGCGTATTATACTGACGTACATTTTATGTAACTCCA [XGTACX_site2715]	11.4 ± 1.1
GACATTAATTATTTGACACACGACTGGGTGGTGATT [CACACA_site306]	10.09 ± 0.021
AAACCGAATTTACATGAATGTAAATTATGTTGTTTT [CACACA_negctrl_site1834]	9.53 ± 0.13
TAATATATTAATATATGTACGTATTTTTATTAATAT [XGTACX_site5346]	11.6 ± 0.93
TATATATTATTTAAAACACACAAAAAAAAAAATTAT [CACACA_site89]	9.895 ± 0.021
ATTTTATAACATTCATGTACACATTTCATTTATTTG [XGTACX_site3028]	11.3 ± 0.77
TAAGAAATAAATAGTACACACATAGACACCCACCCA [CACACA_site8429]	11.7 ± 0.8
GACATATTCCCCCCCACACACACACCCACATACATA [CACACA_site2302]	11.8 ± 0.71
TATACAAAATAACTAGCACACATATGTATAAACATA [CACACA_site9236]	10.2
TAAGAAAAAGGCACACGTACATAATTCAAAATAAAT [XGTACX_site982]	11.3 ± 0.67

Sequence	gcPBM binding intensity (ln)
ATTATGTTAAAAAGGCGTACATGTTATAAGGTCCTA [XGTACX_site344]	11.7 ± 1.2
TTCCAAAAAATTATTACACACATATGAGCACATATA [CACACA_site4543]	10.1 ± 0.18
TAAAAAAAATACAAAAGTACACAAAATTATACGTTA [XGTACX_site4656]	11.5 ± 0.96
TTTGAAATAAAAAGGTGTACACTCGATTAATAAATA [XGTACX_site6943]	11.8 ± 0.98
AAGTCAATTTTTTTTTTTTTTTTTTAACTTATTAAT [TGCATGCA_negctrl_site14]	9.605 ± 0.078
TTCAGTGTATACATATGTACATATATATATATATAT [XGTACX_site1621]	11.3 ± 0.56
CATACATTTAAAAAGTGTACGTATATGAAAAAAGGA [XGTACX_site6512]	11.7 ± 1.1
TGTGAAATAAAATTTGTACACACATATATATATATA [CACACA_site8093]	11.1 ± 0.73
TTCTTTAAAATATTATGTACACATTGCGAACAGTTT [XGTACX_site5418]	11.7 ± 1
CAAAAATAAATATAAACACACAATAAATAAATAAAT [CACACA_site891]	9.74 ± 0.057
GTATAAAAAAATAAAAGTACAAAAAAAAAAGACTGA [XGTACX_site186]	11.4 ± 0.77
ATATAAAAATGTGTATGTACACACTTTATTTTTAAT [XGTACX_site5272]	11.4 ± 0.74
ATATGTATATTTTTTTGTACGTATTTATGTGTGTGT [XGTACX_site2093]	11.4 ± 0.84
ATGGTATCTTTTAGAAGTACATCATGATAATAATTT [XGTACX_site5544]	11.7 ± 0.91
AATTTTATTTAATTTTTTTGGGAAATGATAAAATTT [CACACA_negctrl_site934]	9.88 ± 0.2
TCCTTTCTTTTTTAAACATGCATATGTAATATAAAT [TGCATGCA_site979]	10 ± 0.26
CATACACCCATACATACACACATACATATATATATA [CACACA_site8591]	10.2 ± 0.11
AAAATAAACCCAGACACACTCATTAAAAAATATCAT [CACACA_site5903]	9.95 ± 0.099
ATTTGGCATAAACACACACACACACCCACCCACATA [CACACA_site8096]	10.6 ± 0.38
ACATATATATAAAGGTGTACACATATATATATATAT [XGTACX_site4779]	11.7 ± 0.76
TTTAAACCTTAATATTGTACGCAAAAAAAAAAAGAA [XGTACX_site3757]	11.6 ± 1
TTTTTTTTTTCTTTTTTTTATTATATTAACGGAATT [GTGCAC_negctrl_site104]	9.82 ± 0.17

From the supplement of paper PMC11417369
